# Experimental data from the supplement of paper PMC8387472.
# Compound: CC(C)(C#N)c1ccc(N2C(=O)OCc3cnc4ccc(-c5cnc6ccccc6c5)cc4c32)cc1
# Assay: fraction of 1-bp insertions among edited reads; higher = more 1-bp insertion outcomes
# Settings: mESC; 2uM; 72 h treatment, harvest day 5
row,Target,fraction of 1-bp insertions among edited reads
1,"32.0 (DMSO control at this site: 1-bp insertion 0.03, MH deletion 0.85, edited 0.898) AGAAGTCCAGGATCAGGGGGACTGGGGTCGGGAGGGTGGGGCAGGAAGGAAGCCAGAATCA",0.0156
2,"26.0 (DMSO control at this site: 1-bp insertion 0.518, MH deletion 0.262, edited 0.026) AGGGCGCGCCCCACGCACTCTGCGGCAAGTCCCTCTGCGGCAAGTCCTCGGCCCGGAAGAC",0.45
3,"34.0 (DMSO control at this site: 1-bp insertion 0.184, MH deletion 0.385, edited 0.103) ATTATAGGACCCTGAGGGAGCAGAGATGTGGGAATGGGGGCCGAGCCAATTGTGATGTAAG",0.154
4,"18.0 (DMSO control at this site: 1-bp insertion 0.114, MH deletion 0.789, edited 0.094) GCGCAAGTGCATAAGTTTTTCTTAAGGCGTGCCTTTAAGGCGTGCCTTTGTCGGTCCTGGA",0.0901
5,"41.0 (DMSO control at this site: 1-bp insertion 0.022, MH deletion 0.754, edited 0.115) AAAGAGACAGCAGGTATGAATCCATCTTCCTGACCCTTGGGACCAGCCGGGGCAGTGAAGC",0.0302
6,15.0 GCGCCTCCAATGACCCAGTGGGATCCTACTCCATAATGGGATCCTGGGGATTCCTCGCTCC,0.168
7,"47.0 (DMSO control at this site: 1-bp insertion 0.095, MH deletion 0.585, edited 0.118) GAGTGGTCCCGAGCCAGGAACTGTGTGTGTTGCAGGGGGGCAGTAACTCCCCAACTCCCTC",0.09
8,"35.0 (DMSO control at this site: 1-bp insertion 0.01, MH deletion 0.72, edited 0.098) CCACTTTTAGAGAGGGTGAAAATCATCAGTTATCATCAGGGCAACAAATTGCTTTCTCCTA",0.0309
9,"16.0 (DMSO control at this site: 1-bp insertion 0.172, MH deletion 0.29, edited 0.05) CGGACTGCACACATGGGTAGGATCGTGCACGCGAGGTAGGATCGTGCACGCGAAGTTATTC",0.15
10,"19.0 (DMSO control at this site: 1-bp insertion 0.121, MH deletion 0.101, edited 0.057) TCTGCAGGGGTCGGAACCCGGGGGCTAGGGCTATCCCGGGGGCTAGGGCTATTAGCGAACC",0.0907
11,"22.0 (DMSO control at this site: 1-bp insertion 0.573, MH deletion 0.229, edited 0.045) CTGATGGTTGAAGGATTTAGCCGGGGTCCTAGACGCCGGGGTCCTAGACGAAAGGGCCACG",0.564
12,"38.0 (DMSO control at this site: 1-bp insertion 0.063, MH deletion 0.487, edited 0.17) GGGCTGGGTGCTAAAATGAGGAGCTCCAAGAAGACTGAGGTGAACCTGGAGGCCCCTGAGC",0.0615
13,"5.0 (DMSO control at this site: 1-bp insertion 0.214, MH deletion 0.567, edited 0.105) CGCTGACCCGAGACCTACGCGAACCGAAATCGGCGACCGGTGCGCAAGCAGGGCTGGCGTC",0.198
14,"1.0 (DMSO control at this site: 1-bp insertion 0.521, MH deletion 0.323, edited 0.141) GTGTCACAGTGCACGAGTGACGGGATAATGTGCTGACAGGTAATTGATAGGCTTCCAACTT",0.557
15,"0.0 (DMSO control at this site: 1-bp insertion 0.463, MH deletion 0.339, edited 0.14) AGGATTACCGAGACCTACGCGAACCGAAATCGCTGTCCGGTGCGCAAGCAGGGCTGGCGTC",0.497
16,"3.0 (DMSO control at this site: 1-bp insertion 0.109, MH deletion 0.149, edited 0.09) TGCTAGCGCCCCCACAAAGCGGACCAGCCAGCACTATAGGGAATAAGGCCAACTTGCACCC",0.122
17,"7.0 (DMSO control at this site: 1-bp insertion 0.128, MH deletion 0.374, edited 0.098) TACTCAACCGAGACCTACGCGAACCGAAATCGTATGCCGGTGCGCAAGCAGGGCTGGCGTC",0.131
18,"39.0 (DMSO control at this site: 1-bp insertion 0.328, MH deletion 0.371, edited 0.204) CTGCACAGTCACTTAGGATAGGAGAAGATGATGTATAGGGTTTAGTGGGAGATGTTGCAAG",0.385
19,21.0 CGATTGAGAGTCAAACGGGCCAGAAAACTCCGGGAACGGGCCAGAAAACTCCGGGGCATGG,0.021

row,Target,fraction of 1-bp insertions among edited reads
1,"25.0 (DMSO control at this site: 1-bp insertion 0.017, MH deletion 0.774, edited 0.143) GGGCCTGAATGGTGTGGACATCTACTCGCTGGTGAGCTGGTGACTGAAAACATTCAGTGGC",0.0262
2,27.0 CCAGAATTAGAACATATCATCTGGACCCTTTTCCATCTGGACCCTTTTCCAGCACACCCTG,0.141
3,"40.0 (DMSO control at this site: 1-bp insertion 0.072, MH deletion 0.192, edited 0.189) GCGAATCAACTGTTCAACAACAGCAGCAGCCACCTGGAGGACTACAGTGGCCTGTCCGTGT",0.0752
4,"42.0 (DMSO control at this site: 1-bp insertion 0.145, MH deletion 0.655, edited 0.132) GGGCTAAACCTATGAGCACAGTAGAACTAAGGGTGGGTGGTGTAGCTAAAGAACTTGACCA",0.148
5,"28.0 (DMSO control at this site: 1-bp insertion 0.035, MH deletion 0.77, edited 0.142) TGGTTCTTCCTTTGTAGAGAGTGTTCATCTGGGAATCTGGGACTTGGATGAGACAATCATT",0.0355
6,"2.0 (DMSO control at this site: 1-bp insertion 0.364, MH deletion 0.356, edited 0.125) GGTGCCCCCGAGACCTACGCGAACCGAAATCGATGTCCGGTGCGCAAGCAGGGCTGGCGTC",0.381
7,"4.0 (DMSO control at this site: 1-bp insertion 0.146, MH deletion 0.523, edited 0.125) ACGCCTTAGTGCACGAGTGACGGGATAATGTGGTCTCAGGTAATTGATAGGCTTCCAACTT",0.127
8,46.0 TTAAGAGCAATGTTCACGCAACTTGAAATTATATCTGTGGTCTTCAAATTGTCTTTTGTCA,0.09
9,"31.0 (DMSO control at this site: 1-bp insertion 0.315, MH deletion 0.329, edited 0.026) ACCTCCACAGGCTGGGTGGCCCGGAGGCTGGGCGGCCCGGAGGCTGGGCTGGGCGAGTATC",0.14
10,"29.0 (DMSO control at this site: 1-bp insertion 0.084, MH deletion 0.745, edited 0.133) TTGATGAACTTCCTCTTCTTCTCATGTCTCCGGTCTCCGGTAGGCCACGTGCATGGCCACT",0.0763
11,8.0 GCATGCGTGTTTTGGGACAATGTAGTATACATTTGGGAGGCTCTCAGCTTTTCCCAATAAA,0.455
12,"17.0 (DMSO control at this site: 1-bp insertion 0.112, MH deletion 0.348, edited 0.058) CCATAGCGCGATAAATATGACGGCTCATCCTGTATGACGGCTCATCCTGTATCAACTGTCC",0.143
13,"45.0 (DMSO control at this site: 1-bp insertion 0.017, MH deletion 0.666, edited 0.101) TTACACAGCATGAACTGCTAGGTGATGATGTCAGATTCGGTTTTACTAACTTCTCCAAAAA",0.0222
14,"30.0 (DMSO control at this site: 1-bp insertion 0.074, MH deletion 0.67, edited 0.142) GAGCTGGCATGAGTATTTGTGCCACATGGCTCCCACATGGCTCCACATGCAAGTTTGAAAC",0.0675
15,"44.0 (DMSO control at this site: 1-bp insertion 0.181, MH deletion 0.512, edited 0.123) ACACATACCTTCTTCGAGGCAGCCAGCATGATGAGACAGGTCTCCCACAAACACATCGTGT",0.185
16,"20.0 (DMSO control at this site: 1-bp insertion 0.349, MH deletion 0.138, edited 0.084) TACAGGTGTAGACTGGTTACGTGGCTGCGGAATTGACTGGTTACGTGGCTGCGGAATTTTG",0.248
17,"43.0 (DMSO control at this site: 1-bp insertion 0.134, MH deletion 0.714, edited 0.104) AGTTTAACTTACTCCGGCCAAAAAAGAACTGCACCTCTGGAGCGGGTTAGTGGTGGTGGTA",0.0941
18,"33.0 (DMSO control at this site: 1-bp insertion 0.008, MH deletion 0.771, edited 0.112) CATTAAGAGCAGCTGCCGGCCCCCAAGTGGACAGAGCTGGCCCTGCTGATTCAACAGTGCA",0.021
